Bioassay records deposited in PubChem by National Center for Advancing Translational Sciences (NCATS).
JMJD2A Tudor = qHTS Assay for Inhibitors of JMJD2A-Tudor Domain; Lysine-specific demethylase 4A (Homo sapiens), O75164; AlphaScreen JMJD2A-Tudor / H3K4me3 peptide binding; Potency, µM (series often up to 114 µM), hits mostly inhibitors; 390,000 compounds, 4.4% hits; note: nearly all actives have a fitted effect of over 50% in size
HP1b binding inh = HTS for Inhibitors of HP1-beta Chromodomain Interactions with Methylated Histone Tails. Potency, µM (top dose mostly 114 µM), hits mostly inhibitors. 390,000 compounds, 0.56% hits. AlphaScreen HP1-beta / biotin-H3K9me3 peptide binding. Chromobox protein homolog 1 (Homo sapiens), P83916; note: nearly all actives have a fitted effect of over 70% in size
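AlphaScreen: HP1-beta (50 nM) preformed 30 min with biotin-H3(1-18)K9me3 peptide (50 nM) in PBS pH 7.4, 0.01% Tween-20. Compound added for 30 min at RT, then streptavidin donor/nickel chelate acceptor beads (10 ug/mL) for 30 min.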
BAZ2B inh = qHTS Assay for Inhibitors of BAZ2B; AlphaScreen BAZ2B-H3K14Ac peptide displacement; Bromodomain adjacent to zinc finger domain protein 2B (Homo sapiens), Q9UIF8; 360,000 compounds, 4.4% hits; Potency, µM (titrated, usually from 114 µM), hits mostly inhibitors; AID 504333, 2011; note: nearly all actives have a fitted effect of over 60% in size
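AlphaScreen displacement of biotin-H3(5-23)K14Ac peptide (50 nM final) from BAZ2B (50 nM final) in PBS pH 7.4, 0.01% Tween-20; complex preformed 30 min RT, then compounds (top 110 uM) 30 min RT, beads 20 min dark.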
PLK1 PBD block = qHTS for Inhibitors of PLK1-PDB (polo-like kinase 1 - polo-box domain): Primary Screen; Serine/threonine-protein kinase PLK1 (Homo sapiens), P53350; 360,000 compounds, 2.8% hits; Plk1 PBD binding of FITC phosphopeptide, fluorescence polarization; Potency, µM, actives largely listed as inhibitors; note: series mostly up to about 57 µM; nearly all actives have a fitted effect of over 65% in size
Target sequence (P53350 whole entry, looked up, the tested form may be a part): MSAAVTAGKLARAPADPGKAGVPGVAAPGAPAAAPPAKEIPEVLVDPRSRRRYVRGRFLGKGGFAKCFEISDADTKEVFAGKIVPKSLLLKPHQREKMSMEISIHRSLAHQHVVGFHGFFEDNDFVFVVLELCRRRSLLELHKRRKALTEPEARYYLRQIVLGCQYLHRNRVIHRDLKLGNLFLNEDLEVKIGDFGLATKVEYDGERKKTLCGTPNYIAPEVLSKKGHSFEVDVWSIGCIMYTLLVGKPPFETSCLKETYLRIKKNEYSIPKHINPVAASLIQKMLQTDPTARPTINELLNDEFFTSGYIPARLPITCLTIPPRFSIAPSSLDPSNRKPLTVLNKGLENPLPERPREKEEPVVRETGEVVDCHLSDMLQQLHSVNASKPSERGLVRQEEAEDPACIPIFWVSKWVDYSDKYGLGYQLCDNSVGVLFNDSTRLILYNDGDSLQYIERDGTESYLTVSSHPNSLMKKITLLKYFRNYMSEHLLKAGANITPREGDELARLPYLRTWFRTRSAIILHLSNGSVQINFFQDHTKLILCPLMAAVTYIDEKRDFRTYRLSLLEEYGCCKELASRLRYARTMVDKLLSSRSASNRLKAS
G9a inh = qHTS Assay for Inhibitors of Histone Lysine Methyltransferase G9a; Histone-lysine N-methyltransferase EHMT2 (Homo sapiens), Q96KQ7; G9a H3K9 monomethylation, AlphaScreen, 2 h; Potency, µM (doses to about 102 µM), most hits filed as inhibitors; 350,000 compounds, 8.8% hits; note: nearly all actives have a fitted effect of over 75% in size
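Methyltransferase reactions run at room temperature for 2 h (20 nM enzyme, 500 nM biotin-H3K9 peptide, 20 uM SAM) after a 15 min compound preincubation; product detected by AlphaScreen beads and anti-H3K9me1 antibody.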
PI5P4Ka inh = qHTS for Inhibitors of phosphatidylinositol 5-phosphate 4-kinase (PI5P4K); PI5P4Kalpha enzyme, ADP-Glo luminescence, 60 min; active compounds read low; max response, %; AID 652105, 2013; 330,000 compounds, 1.2% hits; active = max response of -50% or lower; inconclusive = between -30% and -50%; inactive = -30% or higher; note: value at the top dose of about 77 µM
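Reactions run in 0.038 M HEPES pH 7.4, 0.28 mM EGTA, 0.1% CHAPS and 5% DMSO, with PI5P4Kalpha, substrate, compound and 5 microM ATP final, one hour at room temperature. Readout is ADP-Glo luminescence.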
Numbers stand for hits; [ ] = dose if it differs, or a comment. Sampled rows, rich in hits. Any-hit rate of the full collection: about 12%. Unless noted, calls come from the whole dose curve; as a rule, active = well fitted curve in the direction sought with a large enough effect; inconclusive = small, poorly fitted or top-dose-only effect, or another doubt; inactive = no such curve, though single readings can be large; an effect the other way counts as inactive or inconclusive.

Cc1noc(NS(=O)(=O)c2ccc(N/C=C\C(=O)c3cccc4ccccc34)cc2)c1C was read as JMJD2A Tudor inconclusive, HP1b binding inh inconclusive, BAZ2B inh 50µM, PLK1 PBD block 24µM, G9a inh inconclusive and PI5P4Ka inh inconclusive.
Cc1nn(Cc2ccccc2)c(C)c1CNC(=O)CN=C1NS(=O)(=O)c2ccccc21 was read as JMJD2A Tudor inactive, HP1b binding inh inactive, BAZ2B inh inactive, PLK1 PBD block inactive, G9a inh inactive and PI5P4Ka inh inactive.
Screening O=C(CN(CC(=O)N1CCOCC1)S(=O)(=O)c1ccc(Br)s1)N1CCOCC1 returned JMJD2A Tudor inconclusive, HP1b binding inh inactive, PLK1 PBD block 23.8µM and PI5P4Ka inh inactive.
Screening CC1CCN(C(=O)CCc2nnc3ccc(N4CCC5(CC4)OCCO5)nn23)CC1 returned JMJD2A Tudor inactive, HP1b binding inh inactive, BAZ2B inh inactive, PLK1 PBD block inactive, G9a inh inactive and PI5P4Ka inh inactive.
CC(CC=O)CCCC(C)(C)O (configuration not stated) was read as G9a inh inactive[2.33 µM].
For CCc1nn2cc(C(=O)c3cc(C)ccc3O)cnc2c1-c1ccc(F)cc1 the results were JMJD2A Tudor inconclusive, HP1b binding inh inactive, BAZ2B inh inconclusive, PLK1 PBD block inactive, G9a inh 44.7µM and PI5P4Ka inh inactive.
`Cc1ccccc1NC(=O)Nc1ccccc1C(N)=O` gave JMJD2A Tudor inactive, HP1b binding inh inactive, BAZ2B inh inactive, PLK1 PBD block 27µM, G9a inh inactive and PI5P4Ka inh inactive.
`CC(NCc1ccccc1)C1COc2ccccc2O1` (configuration not stated) gave JMJD2A Tudor 3.2µM, HP1b binding inh inactive, BAZ2B inh inconclusive, PLK1 PBD block inactive, G9a inh 32µM and PI5P4Ka inh inactive.
For CCS/C(N)=N/N=C/c1cc(C)ccc1O the results were JMJD2A Tudor inactive, HP1b binding inh inactive, BAZ2B inh inactive, PLK1 PBD block inactive, G9a inh inactive and PI5P4Ka inh inactive.
`COc1cc(C2/C(=C(\O)c3ccc4c(c3)CC(C)O4)C(=O)C(=O)N2CCCn2ccnc2)ccc1O` (configuration not stated) gave JMJD2A Tudor inactive[11.4 µM], HP1b binding inh inactive, BAZ2B inh inactive, PLK1 PBD block inactive, G9a inh inactive and PI5P4Ka inh inactive.
Screening O=C(O)C1C2C=CC(C2)C1C(=O)NCc1ccccn1 (configuration not stated) returned BAZ2B inh inconclusive and G9a inh inactive.
CN(/N=C/c1ccc([N+](=O)[O-])o1)c1ccccc1 was read as JMJD2A Tudor 31.6µM, HP1b binding inh 35.5µM, BAZ2B inh 14.1µM, PLK1 PBD block inactive, G9a inh 22.4µM and PI5P4Ka inh inactive.
Screening O=C(CNCc1ccc(Cl)cc1)Nc1ccc(C(=O)N2CCCCC2)cc1 returned JMJD2A Tudor 1.12µM, HP1b binding inh 44.7µM, BAZ2B inh 56.2µM, PLK1 PBD block inactive, G9a inh 7.08µM and PI5P4Ka inh inactive.
`CC(=O)N1CCc2cc(C(=O)CN3CCN(c4ccccc4F)CC3)ccc21` gave JMJD2A Tudor inactive, HP1b binding inh inactive, BAZ2B inh inactive, PLK1 PBD block inactive, G9a inh 14µM and PI5P4Ka inh inactive.
For COCc1cc(C)nc(OCC(=O)N/N=C/c2ccc(C)o2)c1C#N the results were JMJD2A Tudor inactive, HP1b binding inh inactive, BAZ2B inh inactive, PLK1 PBD block inactive, G9a inh 44.7µM and PI5P4Ka inh inactive.
Screening CCOc1ccc(-n2c(=O)c3c(C)c(C)sc3n(CC(=O)N3CCC(C)CC3)c2=O)cc1 returned JMJD2A Tudor inactive, HP1b binding inh inactive, BAZ2B inh inactive and G9a inh inactive.
For O=C(/C=C/c1ccccc1)NC(=S)NNC(=O)c1ccco1 the results were JMJD2A Tudor inactive, HP1b binding inh inactive, BAZ2B inh inactive, PLK1 PBD block inactive, G9a inh 10µM and PI5P4Ka inh inactive.
For CCOC(=O)C1Nc2ccc(C(=O)O)cc2C2C=CCC12 (configuration not stated) the results were JMJD2A Tudor 4µM, HP1b binding inh 7.9µM, BAZ2B inh 40µM, PLK1 PBD block 3µM, G9a inh inactive[0.501 µM] and PI5P4Ka inh -69.
`N#CC1=C(N)NC(SCc2ccc(F)cc2)=C(C#N)C12CCCCC2` gave JMJD2A Tudor inactive, HP1b binding inh inactive, BAZ2B inh inconclusive, PLK1 PBD block inactive, G9a inh inactive[12.7 µM] and PI5P4Ka inh inactive.
N#C/C(=C/c1ccncc1)c1nc2ccccc2c(=O)[nH]1 was read as JMJD2A Tudor inactive, HP1b binding inh inactive, BAZ2B inh inactive, PLK1 PBD block inactive, G9a inh 44.7µM and PI5P4Ka inh inactive.
`NC(=O)[C@@H]1CCCNc2c(I)cc([N+](=O)[O-])cc2C(=O)N[C@@H](CO)C(=O)N[C@@H](Cc2ccc(O)cc2)C(=O)N1` gave JMJD2A Tudor inactive, HP1b binding inh inactive, BAZ2B inh inactive, PLK1 PBD block inactive, G9a inh 45µM and PI5P4Ka inh inactive.
Screening CCCOC(=O)c1c(-c2ccc(OC)cc2)oc2ccc(-c3ccc(OC)nc3)cc12 returned JMJD2A Tudor inactive, HP1b binding inh inactive, BAZ2B inh inactive, PLK1 PBD block 37.7µM, G9a inh inconclusive and PI5P4Ka inh inactive.
`COc1ccc(/C=C2\Cc3ccccc3C2=O)cc1OC` gave JMJD2A Tudor inactive, HP1b binding inh inactive, BAZ2B inh inconclusive, PLK1 PBD block inactive, G9a inh inactive[2.33 µM] and PI5P4Ka inh inactive.
`CCCCCCCCC(=O)N/N=C/c1ccccn1` gave JMJD2A Tudor inactive, HP1b binding inh inactive, BAZ2B inh inactive, PLK1 PBD block inactive and G9a inh inactive.
For CCc1ccc(NC(=O)CC2C(=O)N(c3ccc(Cl)cc3)C(=O)N2Cc2ccco2)cc1 (configuration not stated) the results were JMJD2A Tudor inactive, HP1b binding inh inactive, BAZ2B inh inactive and G9a inh inconclusive.
For O=C(O)/C(=C\c1ccc(-c2ccccc2[N+](=O)[O-])o1)c1ccccc1 the results were JMJD2A Tudor inconclusive, HP1b binding inh inactive, BAZ2B inh inconclusive, PLK1 PBD block 38µM, G9a inh inconclusive and PI5P4Ka inh inactive.
For O=C(N/N=C/c1ccco1)C1CC1(c1ccccc1)c1ccccc1 (configuration not stated) the results were JMJD2A Tudor inactive, HP1b binding inh inactive, BAZ2B inh inconclusive, PLK1 PBD block inactive, G9a inh 39.8µM and PI5P4Ka inh inactive.
